Drawing on PubChem BioAssay (NCI), this text covers growth for eight compounds.

Molecules are shown by their SMILES. The panel holds about 83,000 compounds, 20% with a hit somewhere; the sample as a whole holds those more often.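 A percent growth of 40 corresponds to 60% growth inhibition; 0 means no net growth; -100 means all cells died. Active threshold: below 10.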 Values without a mark were called inactive. The source made the active and inactive calls.

Some test systems named below: DU-145 prostate; K-562 leukemia; MALME-3M melanoma; MDA-MB-231 breast; RXF 393 renal; SF-268 CNS; SF-295 CNS; SF-539 CNS; UACC-257 melanoma; M14 melanoma; HCT-15 colon; HT29 colon; SNB-75 CNS; SNB-19 CNS; U251 CNS; PC-3 prostate; SK-MEL-5 melanoma; UACC-62 melanoma; LOX IMVI melanoma; SK-MEL-28 melanoma.
Holding throughout (experiment): NCI-60 one-dose screen, 48 h (100 = growth as untreated, 0 = no growth, -100 = all killed)
Common to all, as to details: 10 µM unless noted

In the case of `C[C@H]1C=C(C[C@@H](O)CCCCCCCCCC[C@@H](O)[C@H]2CCC(=O)O2)C(=O)O1`, the growth in the experiment on DU-145 prostate is 112%; in the experiment on K-562 leukemia it was 83.5%; in the experiment with MALME-3M melanoma it was 122%; in the experiment on MDA-MB-231 breast, 102%; with RXF 393 renal, 100%; with SF-268 CNS, 115%. Moreover, the growth is 109% with SF-295 CNS; 92.5% in the experiment on SF-539 CNS; 102% with UACC-257 melanoma; 101% in the experiment on M14 melanoma; 108% in the experiment on HCT-15 colon; 109% with HT29 colon. Moreover, the growth is 115% with SNB-75 CNS; 96.7% in the experiment with SNB-19 CNS; 99.5% in the experiment on U251 CNS; 89.4% with PC-3 prostate; 95.9% in the experiment with SK-MEL-5 melanoma; 92.2% in the experiment on UACC-62 melanoma. Also, the growth was 90.5% in the experiment on LOX IMVI melanoma and 124% in the experiment on SK-MEL-28 melanoma.

For the compound `NN=C(c1ccc(Cl)cc1)c1ccc(Cl)cc1`, the growth is 116% in the experiment on DU-145 prostate; 105% in the experiment with K-562 leukemia; 121% in the experiment with MALME-3M melanoma; 106% in the experiment with MDA-MB-231 breast; 109% in the experiment on RXF 393 renal; 96.6% with SF-268 CNS. For the same compound, the growth in the experiment on SF-295 CNS was 91.1%; with SF-539 CNS, 104%; in the experiment on UACC-257 melanoma, 94.5%; with M14 melanoma, 106%; in the experiment on HCT-15 colon, 90.4%; in the experiment on HT29 colon, 96.7%. The growth in the experiment with SNB-75 CNS is 96.3%; in the experiment on SNB-19 CNS, 98.9%; with U251 CNS, 102%; in the experiment on PC-3 prostate, 101%; in the experiment on SK-MEL-5 melanoma, 107%; in the experiment on UACC-62 melanoma, 100%. Moreover, the growth is 77.1% with LOX IMVI melanoma and 117% in the experiment with SK-MEL-28 melanoma.

In the case of `O=S(=O)(O)c1ccc(F)cc1`, the growth was 103% in the experiment with DU-145 prostate; 85% in the experiment with K-562 leukemia; 90.7% in the experiment with MALME-3M melanoma; 112% in the experiment on MDA-MB-231 breast; 116% in the experiment on RXF 393 renal; 93.2% in the experiment on SF-268 CNS. Besides, the growth in the experiment on SF-295 CNS was 96.1%; with SF-539 CNS, 102%; in the experiment on UACC-257 melanoma it was 111%; with M14 melanoma it was 98.1%; with HCT-15 colon, 104%; in the experiment with HT29 colon, 96.5%. Besides, the growth with SNB-75 CNS is 101%; in the experiment with SNB-19 CNS, 114%; in the experiment on U251 CNS, 109%; in the experiment with PC-3 prostate, 106%; in the experiment on SK-MEL-5 melanoma, 105%; in the experiment on UACC-62 melanoma, 107%. Moreover, the growth with LOX IMVI melanoma is 98.9%; with SK-MEL-28 melanoma, 111%.

Take `COc1ccc2c(c1)C(=O)/C(=C/c1ccc(OCC(=O)c3ccc(Cl)cc3)cc1)O2`: the growth in the experiment with DU-145 prostate was 104%; with K-562 leukemia it was -42.3% (active); with MALME-3M melanoma, 80%; in the experiment with MDA-MB-231 breast it was 68.8%; in the experiment on RXF 393 renal it was 74.5%; in the experiment on SF-268 CNS it was 108%. For the same compound, the growth in the experiment with SF-295 CNS was 73.7%; with SF-539 CNS, 96%; in the experiment on UACC-257 melanoma it was 75.1%; in the experiment on M14 melanoma, 83.9%; in the experiment on HCT-15 colon, 98.8%; in the experiment on HT29 colon, 100%. Also, the growth is -0.258% (active) in the experiment on SNB-75 CNS; 101% in the experiment on SNB-19 CNS; 80.9% with U251 CNS; 50.9% with PC-3 prostate; 131% in the experiment on SK-MEL-5 melanoma; 72.2% in the experiment with UACC-62 melanoma. The results for the growth with LOX IMVI melanoma and in the experiment on SK-MEL-28 melanoma were 40.1% and 104%, respectively.

As to `COc1ccc(-c2nnc(NC(=O)CN3CCN(c4cc5c(cc4F)c(=O)c(C(=O)O)cn5C4CC4)CC3)s2)cc1OC`, the growth with DU-145 prostate is 113%; in the experiment with K-562 leukemia it was 89.9%; with MALME-3M melanoma it was 98.9%; in the experiment with MDA-MB-231 breast it was 102%; in the experiment on RXF 393 renal it was 105%; with SF-268 CNS, 97.7%. The growth in the experiment on SF-295 CNS is 103%; with SF-539 CNS, 96.8%; in the experiment with UACC-257 melanoma it was 98%; in the experiment on M14 melanoma, 97.7%; in the experiment with HCT-15 colon, 103%; with HT29 colon, 95.8%. The growth in the experiment on SNB-75 CNS was 90.8%; in the experiment with SNB-19 CNS, 96.2%; with U251 CNS, 99.7%; in the experiment on PC-3 prostate it was 95.6%; in the experiment with SK-MEL-5 melanoma, 99.1%; in the experiment on UACC-62 melanoma, 91.9%. The growth was 74.3% in the experiment on LOX IMVI melanoma and 107% with SK-MEL-28 melanoma.

`O=S(=O)(CCN1CCOCC1)Nc1cncc(-c2ccc3ncnc(Nc4ccc(F)c(Cl)c4)c3c2)c1`: the growth was 65.3% with DU-145 prostate; 96.5% in the experiment with K-562 leukemia; 57.7% in the experiment with MALME-3M melanoma; 67.9% with MDA-MB-231 breast; 84.6% with RXF 393 renal; 63.5% with SF-268 CNS. Moreover, the growth in the experiment on SF-295 CNS is 82.1%; with SF-539 CNS it was 75.1%; with UACC-257 melanoma, 87.6%; in the experiment on M14 melanoma, 73.3%; with HCT-15 colon, 84.6%; in the experiment with HT29 colon it was 73.6%. For the same compound, the growth was 56.3% in the experiment with SNB-75 CNS; 61% in the experiment with SNB-19 CNS; 68.9% in the experiment with U251 CNS; 53.2% with PC-3 prostate; 95.4% in the experiment on SK-MEL-5 melanoma; 77.5% in the experiment on UACC-62 melanoma. Further, the values for the growth in the experiment on LOX IMVI melanoma and in the experiment on SK-MEL-28 melanoma were 56.6% and 81.7%, respectively.

As for `CN(CCNCc1ccccn1)CCNCc1ccccn1`, the growth was 11.3% in the experiment with DU-145 prostate; 2.92% (active) with K-562 leukemia; -21.8% (active) in the experiment with MALME-3M melanoma; 1.53% (active) with MDA-MB-231 breast; -24.3% (active) in the experiment with RXF 393 renal; 20.3% in the experiment with SF-268 CNS. The growth with SF-295 CNS is -6% (active); in the experiment with SF-539 CNS, 3.15% (active); with UACC-257 melanoma, -35.8% (active); with M14 melanoma, -18.3% (active); in the experiment on HCT-15 colon it was 9.87% (active); in the experiment on HT29 colon, 7.47% (active). In addition, the growth is 12.9% with SNB-75 CNS; 44.7% in the experiment on SNB-19 CNS; 11% in the experiment on U251 CNS; 5.04% (active) in the experiment with PC-3 prostate; -31.7% (active) in the experiment with SK-MEL-5 melanoma; 4.5% (active) with UACC-62 melanoma. For the same compound, the values for the growth in the experiment with LOX IMVI melanoma and in the experiment with SK-MEL-28 melanoma were 9.32% (active) and 10.7%, respectively.

Turning to `C#C[C@@]1(O)[C@@H](CO)O[C@@H](n2cc(Br)c3c(Cl)ccnc32)[C@@H]1O`, the growth with DU-145 prostate is -41.3% (active); in the experiment with K-562 leukemia it was 14.3%; in the experiment on MALME-3M melanoma it was 62.1%; in the experiment with MDA-MB-231 breast, -26.6% (active); with RXF 393 renal, -15.9% (active); in the experiment with SF-268 CNS it was 61.7%. Besides, the growth is 26.6% in the experiment on SF-295 CNS; 17.8% in the experiment on SF-539 CNS; 91.3% in the experiment on UACC-257 melanoma; 62.4% with M14 melanoma; 8.13% (active) with HCT-15 colon; 12.2% in the experiment on HT29 colon. For the same compound, the growth in the experiment on SNB-75 CNS is 35.9%; with SNB-19 CNS, 37.1%; in the experiment with U251 CNS, 70.9%; in the experiment with PC-3 prostate, -25.7% (active); in the experiment with SK-MEL-5 melanoma, 73.7%; in the experiment with UACC-62 melanoma, 68%. Moreover, the results for the growth in the experiment with LOX IMVI melanoma and in the experiment with SK-MEL-28 melanoma were -34% (active) and 98.9%, respectively.
